Compound activity as filed in PubChem BioAssay.
BoNT F protease: blocks Botulinum neurotoxin F light chain protease; Multiplex microsphere protease cleavage assay, flow cytometry; AID 588497; inhibition, % at 10 µM; 360,000 compounds, 0.22% hits; in the data active = inhibition above about 35%, passing the limit was not always enough; inconclusive = no clear call, values can overlap the other calls
VHR inh abs: DUSP3 (human) phosphatase inhibition. P51452. recombinant VHR phosphatase, pNPP absorbance. inhibition, % at 13.3 µM. 290,000 compounds, 0.52% hits. AID 1654; in the data active = inhibition above about 50%
Anthrax LF inh2: anthrax lethal factor protease inhibition | P15917 | multiplex microsphere protease cleavage assay, LF | inhibition, % at 10 µM | 360,000 compounds, 0.12% hits
MazF activator: increases E. coli MazEF RNase cleavage of RNA. P0AE70. FAM/BHQ RNA-DNA oligo cleavage fluorescence, 5 h. activation, % at 20 µM. 350,000 compounds, 0.32% hits. AID 504720; in the data active = activation above about 50%
BoNT A protease: blocks Botulinum neurotoxin A light chain protease; multiplex microsphere protease substrate cleavage, flow cytometry; inhibition, % at 10 µM; 360,000 compounds, 0.17% hits; AID 588499
Bead autofluor: compound fluorescence in toxin protease inhibitor counterscreen; fluorescence intensity (no concentration beside the values); AID 624483; 360,000 compounds, 3.1% hits; compound autofluorescence counterscreen, microsphere flow cytometry; active compounds read high; in the data active = fluorescence intensity above about 16000; inconclusive = no clear call, values can overlap the other calls
Large screens that a line does not name were inactive. This is a sample that favours compounds with a hit; in the whole collection about 4% have one here. Cut-off read from the data, not from the text of the source, unless noted: active = inhibition above about 30%; inconclusive = no clear call, values can overlap the other calls; inactive = below that.

CC(=O)c1sc(NC(=O)C=C(C)C)nc1C	Bead autofluor 17371
CC(=O)c1ccc(NC(=O)c2ccn[nH]2)cc1	Bead autofluor 22226
c1cc(Nc2cccc3nccnc23)c2nccnc2c1	MazF activator 51
C[C@@H]1CN([C@H](C)CO)C(=O)CCCn2cc(nn2)CO[C@H]1CN(C)C(=O)Nc1cccc(F)c1	none (no result: VHR inh abs)
CCc1nc(N)c(C#N)c(-c2cccnc2)c1C	Bead autofluor 17121
COC(=O)C(c1cc(OC)c(O)c(OC)c1)(N1CCNC(C)C1)C(F)(F)F (stereo not given)	Bead autofluor 18737
COC(=O)n1c(=O)oc2ccc(S(=O)(=O)N3CCCCC3)cc21	none
CCOC(=O)Cn1c2ccc(OC)cc2c2nc3ccccc3nc21	MazF activator 276
O=C(O)Cc1c(-c2ccccc2)c2cc(Br)ccc2[nH]c1=O	none
CCOC(=O)N1CCC(Nc2c(-c3ccc(C)cc3)c(=O)c2=O)CC1	none
CCN(CC)C(=O)c1ccc2c(=O)n(CCOC)c(=S)[nH]c2c1	BoNT A protease inconclusive, Bead autofluor 20993
COc1ccccc1N=Cc1c(C)c(C#N)c2[nH]c3ccccc3n2c1=O	MazF activator 143
O=C(NCc1ccccc1)c1cc(S(=O)(=O)N2CCOCC2)ccc1F	MazF activator 50
Clc1ccc(CSc2ncn(-c3ccccc3)n2)cc1	Bead autofluor 21528
COc1ccc(Nc2ncnc3sc(-c4ccccc4)cc23)cc1	BoNT A protease inconclusive, Bead autofluor 19970
COC(=O)Nc1nc(C)c(C(=O)c2ccccc2)s1	none
Cc1nn(C)c(=O)n1-c1ccc(Oc2ccccc2)cc1	Bead autofluor 21312
CC(C)C(=O)c1cc2c(cc1NC(=O)c1cccs1)OCCO2	VHR inh abs 52.7, Bead autofluor 23207
Cc1ccsc1C(=O)OCc1nc2ccccc2c(=O)[nH]1	Bead autofluor 19317
O=C(CN1C(=O)c2ccccc2S1(=O)=O)N1CCCCC1	none
Oc1ccc(Nc2nc(-c3ccc(O)cc3)cs2)cc1	MazF activator 78
COc1cc(C(=O)C(=O)c2cc(OC)c(O)c(OC)c2)cc(OC)c1O	VHR inh abs 53
O=C(Nc1cccc([N+](=O)[O-])c1)N1CCN(c2ccccc2)CC1	none
CCN(CC)S(=O)(=O)c1ccc(NC(=O)c2ccccc2N(C)S(C)(=O)=O)cc1	BoNT A protease inconclusive, Bead autofluor 21922
Cn1cccc1C(=O)NS(=O)(=O)c1ccccc1Cl	BoNT A protease inconclusive
COc1cccc(CNCCc2c[nH]c3ccccc23)c1OCc1ccccc1	VHR inh abs 60
COc1cc2[nH]cc(C(=O)NCc3cccs3)c(=O)c2cc1OC	Bead autofluor 17586 (no result: VHR inh abs)
COc1ccccc1Sc1nc(-c2ccccn2)ncc1OC	none
O=C(COc1ccccc1)Nc1ccc(-c2nnc(-c3ccco3)o2)cc1	none
Cc1sc2nc(SCc3ccccc3)n(Cc3ccco3)c(=O)c2c1C	none
COc1ccc2nc(NC(=O)CCNC(=O)c3ccco3)sc2c1	none (no result: VHR inh abs)
CCOC(=O)CSc1nc2cc(C(=O)N3CCCC3)ccc2c(=O)n1Cc1ccccc1	none
COc1ccc(Cl)cc1NC(=O)NCc1ccco1	none
CC1CCCCN1Cc1ccc(N(C)C)cc1 (stereo not given)	none
NC(=O)Cn1c(=O)n(CCc2ccccc2)c(=O)c2c3c(sc21)CCCC3	Bead autofluor 16478
COc1cc(-c2noc(-c3cccs3)n2)cc(OC)c1OC	BoNT A protease inconclusive, Bead autofluor 20254
CN(C(=O)c1ccccc1Cl)c1ccccc1C(=O)NCCc1ccccc1	none
CCOC(=O)Cn1nc(C)n(-c2ccc(C(C)C)cc2)c1=O	Bead autofluor 16947
CCCCCn1c(CN2CCCCC2CC)nc2c1c(=O)n(C)c(=O)n2C (stereo not given)	none
Cc1cc(C)cc(NC(=O)CSc2nnc(-c3ccccc3Br)o2)c1	Bead autofluor 21943
COCCSc1nnc(NS(=O)(=O)Cc2ccccc2)s1	none
Cc1ccnc(N2CCC(C(=O)NCc3ccc(F)cc3)CC2)n1	none
